# Laboratory results as given in PubChem BioAssay (NCI).
# The panel holds about 83,000 compounds, 20% with a hit somewhere; the sample as a whole holds those more often.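 Plates (96-well) were seeded with cells, treated with compound at one concentration, and incubated for 48 hours before percent growth was determined.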 A number with no mark means an inactive call. Activity calls are given as the source filed them. The calls were made as follows: active = growth percent below 10; inactive = the rest.
# Legend:
# Test in all cases: NCI-60 one-dose screen, 48 h (100 = growth as untreated, 0 = no growth, -100 = all killed)
# Conditions in all cases: 10 µM unless noted
# HCT-15 colon = test system: HCT-15 colon
# HT29 colon = test system: HT29 colon
# SNB-75 CNS = test system: SNB-75 CNS
# SNB-19 CNS = test system: SNB-19 CNS
# U251 CNS = test system: U251 CNS
# PC-3 prostate = test system: PC-3 prostate
# SK-MEL-5 melanoma = test system: SK-MEL-5 melanoma
# UACC-62 melanoma = test system: UACC-62 melanoma
# LOX IMVI melanoma = test system: LOX IMVI melanoma
# SK-MEL-28 melanoma = test system: SK-MEL-28 melanoma
SMILES,growth (HCT-15 colon),growth (HT29 colon),growth (SNB-75 CNS),growth (SNB-19 CNS),growth (U251 CNS),growth (PC-3 prostate),growth (SK-MEL-5 melanoma),growth (UACC-62 melanoma),growth (LOX IMVI melanoma),growth (SK-MEL-28 melanoma)
N#C/C(=C\c1ccc(Cl)cc1Cl)C(=O)Nc1ncc(Cc2ccc(Cl)c(Cl)c2)s1,37.7%,66.3%,97.9%,97.7%,90.9%,79.3%,97.8%,35.2%,34.4%,99.6%
O=C1N[C@@H]2[C@@H](O)[C@@H](O)[C@H](O)C[C@H]2c2cc3c(c(O)c21)OCCO3,-11.9% (active),-14.5% (active),-4.29% (active),-10.4% (active),-14.9% (active),-9.66% (active),-52.1% (active),-13.3% (active),-41.1% (active),-16.4% (active)
NC(=O)OCCn1cc(-c2nc(-c3c[nH]c4ncccc34)cs2)c2ccccc21,28%,8.34% (active),10.6%,42.2%,20%,33.2%,18.5%,32.9%,30.1%,61.7%
Cc1ccc2nc(Cl)c(Cn3nnnc3SCc3ccccc3)cc2c1,90.7%,101%,93.4%,98.8%,95.8%,90.4%,93%,83.7%,86.7%,107%
Cc1cc(N2CCCCC2)nc(N2CCN(CC(=O)Nc3ccc4c(ccn4Cc4ccccc4)c3)CC2)n1,48.1%,12.4%,66.4%,70%,40.3%,38.7%,57.6%,56.5%,60.7%,73.7%
CCOC(=O)c1n[nH]n2c1nc(=O)c1cnn(C)c12,105%,107%,103%,102%,100%,97.7%,105%,106%,103%,113%
CC[C@@H](c1ccc2cc(OC)ccc2c1)C(C)(C)C(=O)F,104%,118%,106%,91.9%,98.8%,101%,106%,103%,91.4%,106%
CCCCCCCCn1ccc2cc(NC(=O)Cn3cc(CN4CCCCCC4)nn3)ccc21,-65.9% (active),-48.3% (active),87.5%,14.4%,-43.6% (active),40%,0.757% (active),-70.9% (active),-90.8% (active),-86.1% (active)
O=C(CCCCl)NNc1nccc(Nc2ccc(S(=O)(=O)Nc3ccncc3)cc2)n1,103%,102%,93.2%,106%,103%,93%,105%,102%,98%,107%
CC1(C)CC[C@]2(C(=O)O)CC[C@]3(C)C(=CC[C@@H]4[C@@]5(C)C[C@@H](Cc6cn([C@@H]7O[C@H](CO)[C@@H](O)[C@H](O)[C@H]7O)nn6)[C@H](O)C(C)(C)[C@@H]5CC[C@]43C)[C@@H]2C1,106%,99.1%,92%,97%,92%,93.4%,100%,93.2%,99.4%,103%
N#Cc1c(-c2cccc([N+](=O)[O-])c2)cc(-c2ccc(Nc3nc(Nc4ccc(F)cc4)nc(Nc4ccc(F)cc4)n3)cc2)nc1N,103%,113%,102%,104%,110%,92%,84.4%,110%,97.9%,114%
O=c1nc(Nc2nc3ccccc3s2)[nH]c(=O)c2ccccc12,99.2%,108%,76.5%,95.6%,98.6%,105%,99.6%,99%,95.7%,110%
C=C1C(=O)O[C@H]2[C@H]1CC/C(COC(=O)NCCCCCCCCNC(=O)OC/C1=C/CC[C@@]3(C)O[C@H]3[C@H]3OC(=O)C(=C)[C@@H]3CC1)=C\CC[C@@]1(C)O[C@@H]21,-83.9% (active),-67.1% (active),-19.8% (active),6.51% (active),-48.2% (active),-64.3% (active),-85.3% (active),-70.8% (active),-78.2% (active),-75.3% (active)
O=C(Cn1cc(CN2C(=O)c3ccccc3S2(=O)=O)nn1)Nc1cccc(Cl)c1,98.2%,109%,87.8%,115%,112%,104%,106%,97.4%,89.5%,105%
C[C@@H]1CC[C@@]2(OC1)O[C@H]1C[C@H]3[C@@H]4CC=C5C[C@@H](O[C@@H]6O[C@H](CO)[C@@H](O[C@@H]7O[C@@H](CO)[C@H](O)[C@H]7O)[C@H](O)[C@H]6O[C@@H]6O[C@@H](C)[C@H](O)[C@@H](O)[C@H]6O)CC[C@]5(C)[C@H]4CC[C@]3(C)[C@H]1[C@@H]2C,-84.8% (active),-61.2% (active),-94.3% (active),-81.7% (active),-97.7% (active),-90.2% (active),-89.7% (active),-98% (active),-96.7% (active),-96.9% (active)
O=C(Nc1nc(C(=O)N2CCN(C(c3ccccc3)c3ccccc3)CC2)cs1)c1ccc(NC2CCCCC2)c([N+](=O)[O-])c1,96.9%,86.1%,86.1%,85.9%,83.5%,76.1%,60.6%,67.1%,91.5%,100%
CCN1C(=O)N(CC)C2C1NN=c1s/c(=C\c3ccccc3Br)c(=O)n12 (stereo not given),8.51% (active),4.72% (active),10.1%,26.8%,5.61% (active),23.2%,-17.6% (active),24.5%,16.3%,57.4%
CN1CCN(Cc2cc(NC(=O)c3cccc(C#Cc4cccc5[nH]nc(N)c45)c3)cc(C(F)(F)F)c2)CC1,10.8%,-15.8% (active),22.9%,52.1%,22.2%,27.4%,-5.74% (active),12.1%,-90.1% (active),-60.5% (active)
CN1CCN(CCOc2ccc(-c3cnc4c(-c5ccc(C(F)(F)F)cc5)cnn4c3)cc2)CC1,-33.6% (active),-15.5% (active),96.1%,61.4%,1.48% (active),28.3%,64.4%,72.4%,-89.9% (active),85.1%
COc1ccc(NC(=O)c2sc3nc(C)c(C(O)c4ccccc4)cc3c2N)cc1 (stereo not given),24.9%,13.1%,20.3%,28.6%,17.8%,23.4%,23.2%,26.2%,55.1%,57%
C=C(CO)[C@@H]1CC[C@]2(COC3CCCCO3)CC[C@]3(C)[C@H](CC[C@@H]4[C@@]5(C)C=C(C=O)C(=O)C(C)(C)[C@@H]5CC[C@]43C)[C@@H]12 (stereo not given in full),-90.5% (active),-83.6% (active),-51.6% (active),-83.8% (active),-88.6% (active),-82.5% (active),-95.1% (active),-76.7% (active),-88.4% (active),-71.3% (active)
C=CCOC(=O)C1=C(C)NC(=O)NC1c1c(Cl)n(C)c2ccccc12 (stereo not given),99.8%,110%,97.8%,94%,96.3%,89.2%,102%,90.3%,102%,99.6%
COc1ccc(OC)c(Nc2nnc(-c3ccc(Cl)cc3)o2)c1,96%,48.9%,59.4%,58.4%,2.55% (active),88.4%,104%,97.5%,73.8%,102%
CN1CCN(CCCOC(=O)c2c3c(n4ccccc24)C(=O)c2ncccc2C3=O)CC1,-39.1% (active),-32.3% (active),-88.7% (active),1.8% (active),-31.7% (active),17.6%,-98% (active),-48.8% (active),-60.9% (active),12.5%
